# Bioassay records deposited in PubChem by National Center for Advancing Translational Sciences (NCATS).
# AMA1 RON2 block: qHTS for Inhibitors of AMA1-RON; Towards Development of Antimalarial Drug Lead: Primary Screen. AlphaScreen AMA1-biotinylated RON2 peptide binding. Plasmodium falciparum AMA1 (3D7) - RON2 peptide interaction. Potency, µM (titrated, usually from 58.2 µM), most hits filed as inhibitors. actives 0.2% (n = 360,000); also: nearly all actives have a fitted effect of over 45% in size
#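 AMA1 (3D7) with his tag at 25 nM final met compounds first, then biotinylated RON2 peptide at 25 nM; detection used donor plus acceptor beads, 10 µg/mL apiece, read by AlphaScreen after 30 min at room temperature.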
# HCV inhibitor: qHTS Assay for Inhibitors of Hepatitis C Virus (HCV); Huh7.5.1 HCVcc-Cre infection, luciferase reporter, 44 h; Potency, µM (doses to about 41.8 µM), hits mostly inhibitors; actives 3.4% (n = 340,000); AID 651820, 2012
#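 Compounds are dispensed onto cells plated 4 h earlier at 1,000 per well, with HCVcc-Cre virus (about 0.5 moi) added next. Following 44 h of culture, luminescent signal is measured for 15 sec after 15 min with substrate at room temperature.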
# Pf growth 48h: Primary qHTS for delayed death inhibitors of the malarial parasite plastid, 48 hour incubation | P. falciparum luciferase growth in erythrocytes, 48 h | Potency, µM (highest dose often 28.7 µM), hits mostly inhibitors | actives 5.9% (n = 310,000) | AID 504832, 2011
#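 Parasite viability was followed by luminescence of a genomically integrated firefly luciferase. Cultures held 0.1% parasitemia at 2% hematocrit (final), incubated under 5% CO2 at 37 C.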
# Pf growth 96h: Primary qHTS for delayed death inhibitors of the malarial parasite plastid, 96 hour incubation; P. falciparum luciferase reporter growth, 96 h; Potency, µM (doses to about 28.7 µM), hits mostly inhibitors; actives 6.9% (n = 320,000)
#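 Luminescence readout: decreased luciferase signal marks inhibited growth of reporter-expressing P. falciparum in infected red cells (2% hematocrit, 0.05% parasitemia final), exposed to compound two generations (96 h, 37 C, 5% CO2).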
# Hits are given with their value; n = inactive; u = inconclusive; x = not tested or not shown; [ ] = another dose, or the depositor's remark. Hits are enriched below; roughly 11% of the tested compounds scored in any of these assays. Calls follow the shape of the dose curve; as a rule, active = well fitted curve in the direction sought with a large enough effect; inconclusive = small, poorly fitted or top-dose-only effect, or another doubt; inactive = no such curve, though single readings can be large; an effect the other way counts as inactive or inconclusive.
SMILES,AMA1 RON2 block,HCV inhibitor,Pf growth 48h,Pf growth 96h
C=CC[C@H](CC(=O)NCCO)C(=O)NC[C@@H](OC(=O)[C@H](CC=C)CC(=O)OC(C)(C)C)c1ccccc1,n,n,x,x
C=CCN1C=C2C(=O)C(C)(OC(=O)CCC(=O)OC)C(=O)C(Br)=C2C=C1c1ccc(OC)cc1 (centres undefined),n,u,15µM,u
Cc1ccc(C)c(NC(=O)c2cccc(Oc3ccc([N+](=O)[O-])cc3Cl)c2)c1,n,u,n,13µM
Nc1ccc(-c2nc3ccc(-c4nc5ccccc5o4)cc3[nH]2)cc1,n,u,9.28µM,n
NC(=O)c1cn(C2OC(CO)C(O)C2O)c2ncnc(N)c12 (centres undefined),n,u,0.1µM,0.12µM
Nc1ccccc1NC(=O)CCn1c(=S)[nH]c2ccccc2c1=O,n,n,n,u
CCOc1ccc(-c2n[nH]c(C)c2Oc2ccccc2OC)c(O)c1,n,u,4.1µM,x
Cc1ccc(-n2nc3ccc(NC(=S)NC(=O)/C=C/c4ccco4)cc3n2)cc1,n[11.6 µM],n,n,1.85µM
Nc1c2c(nc3ccccc13)CCCC2,n,u,u,8.5µM
CCn1c(=O)c(C(=O)CN2CCCc3ccccc32)c(N)n(Cc2ccccc2)c1=O,n,u,9.3µM,12µM
Cc1ccc(N=Cc2cc(Br)cc(Cl)c2O)cc1,n,n,n,n
Cc1ccc(-c2c(C)nn3c(N4CCOCC4)cc(C)nc23)cc1,n,n,n,u
CCOC(=O)C1=C(C)NC2=C(C(=O)CC(C)(C)C2)C1c1ccc(N(C)C)cc1 (centres undefined),n,u,12µM,u
CC1CCCN(CCOCCOc2ccc(Cl)cc2Br)C1 (centres undefined),n,n,11.7µM,11.7µM
O=C(O)C1OCC2(CO1)COC(C(=O)O)OC2 (centres undefined),n,n,x,x
COc1ccc(C2(O)CCN(CC(=O)Nc3nccs3)CC2)c(OC)c1,n,u,n,n
O=C(C(=O)N1CCc2ccccc2C1)c1cn(CC(=O)N2CCCC2)c2ccccc12,n,n,n,n
CC(C)C(=O)N1CCC1(C)C(=O)Nc1ccc(-n2cncn2)cc1 (centres undefined),n,x,x,x
Cn1c(/C=C/c2ccc(Br)cc2)c([N+](=O)[O-])c(=O)n(C)c1=O,n,u,9.28µM,n
Cc1cccc(/C(N)=N/OC(=O)N2c3ccccc3Sc3ccccc32)c1,n,n,u,6.6µM
COc1ccc(N2CC(C(=O)N(C)CC(=O)Nc3ccc(Cl)c(C(F)(F)F)c3)CC2=O)c(OC)c1 (centres undefined),n,u,u,13µM
CCCCCCCc1c(O)nc(SCCN2CCOCC2)[nH]c1=O,n,n,n,n
COc1cccc(C(=O)N2[C@H](COCc3ccccc3)C=CS2(=O)=O)c1,n,x,x,x
CCn1c(=O)n(CC)c2cc(S(=O)(=O)N3CCc4ccccc43)ccc21,n,12.6µM,u,x
Cc1cc(Nc2cccc(F)c2)n2nc(C)nc2n1,n,n,u,9.3µM
SMILES,AMA1 RON2 block,HCV inhibitor,Pf growth 48h,Pf growth 96h
CC(C)c1ccc(NC2=CC(=O)CC(C)(C)C2)cc1,n,u,n,4.65µM
Cc1cc(NC(=O)CSc2ncccc2C(=O)O)no1,n,n,n,u
COc1ccccc1OCC(=O)Nc1cc(S(=O)(=O)N2CCOCC2)ccc1N1CCCCC1,n,13µM,x,x
CCc1nc2ccc(C(=O)Nc3cccc(NS(C)(=O)=O)c3)cn2c1N(C)C(=O)c1cccc(OC)c1,n,x,x,x
COC(=O)c1ccc(Cn2nc(C)c([N+](=O)[O-])c2C)o1,n,n,n,13µM
CCn1c2ccccc2c(=O)c2ccccc21,n,u,u,n
COc1ccc(NS(=O)(=O)c2ccc(N3CCOCC3)c(NC(=O)c3ccccc3Cl)c2)cc1,n,u,10.4µM,n
CCOc1ccc2oc(C(=O)NCc3ccccc3CN3CCCC3)c(C)c2c1,n,16µM,9.3µM,9.3µM
Fc1ccc(NC(=S)NC2CC3CCC(C2)N3Cc2ccco2)cc1 (centres undefined),n,n,n,n
Cc1cccc(-n2ncc3c2CCCC3NC(=O)CCCN2CCCCC2=O)c1C (centres undefined),n,u,n,u
COc1ccccc1N1CCN(Cc2cc3c(cc2O)OCO3)CC1,n,n,14.7µM,n
Cc1cc(C(=O)COC(=O)c2ccc(O)cc2O)c(C)n1-c1ccc(OC(F)F)cc1,n,10µM,9.3µM,u
Cc1c2cnn(CC(=O)NCCN3CCOCC3)c(=O)c2c(C)n1Cc1ccccc1F,n,n,x,x
O=C(/C=C/c1ccco1)Nc1nc(-c2ccccc2)cs1,n,u,n,n
CCCC[C@]12Cc3ccccc3C(O1)c1c(c3ccccc3oc1=O)O2,x,x,n[5.75 µM],u
N#C/C(=C\c1c(N2CCN(Cc3ccccc3)CC2)nc2ccccn2c1=O)S(=O)(=O)c1ccccc1,n,n,u,u
C=C1CCN([C@@H](Cc2ccccc2)C(=O)NC2CCN(Cc3ccccc3)CC2)S(=O)(=O)c2ccccc21,n,n,x,x
Cc1cccc(-c2nn(-c3ccccc3)cc2C(=O)NCC(c2cccs2)N2CCOCC2)c1 (centres undefined),n,u,13.1µM,u
Cc1cc(S(=O)(=O)NC2CCCCC2)ccc1OCC(=O)NCc1ccccn1,n,n,13µM,u
Cc1ccc(/C=N/NC(=O)c2c(-c3ccccc3)noc2C)o1,n[2.32 µM],n,n,n
Cc1cc2nnc(SCC(=O)N(C)C3CCS(=O)(=O)C3)n2c2ccccc12 (centres undefined),n,n,n,n
O=C(NC(C(=O)N/N=C/c1ccncc1)c1n[nH]c(=O)c2ccccc12)c1ccccc1 (centres undefined),n,n,n,n
Cc1ccc(OCC(=O)NNC(=S)NC(=O)C2CC2)c(C)c1,x,x,u,14.7µM
COc1cc(C(=O)OCC(=O)Nc2ccccc2)cc2c1OCCO2,n,x,x,x
COc1ccc(N=C2NC(=O)/C(=C/c3ccco3)S2)cc1,n,n,u,9.3µM
O=C(CCCc1nc(-c2ccccc2)no1)NC1CCCCC1,n,n,n,n
CC(=O)c1cccc(-c2ccnc3c2CC(C(=O)Nc2cccc(C(F)(F)F)c2)O3)c1 (centres undefined),n,x,x,x
O=C(Nc1ccccc1F)c1ccc(-n2cncn2)nc1,n,n,u,n
